Reference: PubChem BioAssay (NCATS)
Records with an inconclusive call do not appear. Entries that show only a call come without a potency. Activity calls are given as the source filed them. The call rests on the fitted dose curve; in most records, active means well fitted cell-killing curve with a large enough effect; inconclusive means small, poorly fitted or top-dose-only effect, or effect the other way; inactive means no such curve, though single readings can be large or run the other way.

Assay: Quantitative High-Throughput drug screen in 47 multiple myeloma cell lines against the NCATS MIPE library collection: KMS28PE_JCRB cell viability assay (AID 1918983); further: nearly all actives have a fitted effect of over 35% in size
Conditions: KMS28PE multiple myeloma viability, CellTiter-Glo ATP, 48 h; series mostly up to 45.8 µM
From the text: PI: Beverly A. Mock Ph.D.
Laboratory of Cancer Biology and Genetics,
Center for Cancer Research, National Cancer Institute,
National Institute of Health, Bethesda, Maryland
Drug resistance and disease progression are common in multiple myeloma (MM) patients, underscoring the need for new therapeutic combinations. […] We hypothesized that effective combinations would reduce MYC expression and enhance p16 activity. […] These preclinical data identify potentially useful drug combinations for evaluation in drug-resistant MM and reveal potential mechanisms of combined drug sensitivity.
Described herein is the primary MIPE qHTS used to cherrypick compounds. Validated compounds were then further tested for potential synergistic activiy.
[1] Peat TJ, Gaikwad SM, Dubois W, Gyabaah-Kessie N, Zhang S, Gorjifard S, Phyo Z, Andres M, Hughitt VK, Simpson RM, Miller MA, Girvin AT, Taylor A, Williams D, D'Antonio N, Zhang Y, Rajagopalan A, Flietner E, Wilson K, Zhang X, Shinn P, Klumpp-Thomas C, McKnight C, Itkin Z, Chen L, Kazandijian D, Zhang J, Michalowski AM, Simmons JK, Keats J, Thomas CJ, Mock BA. Drug combinations identified by high-throughput screening promote cell cycle transition and upregulate Smad pathways in myeloma. Cancer Lett. 2023 Aug 1;568:216284. doi: 10.1016/j.canlet.2023.216284. Epub 2023 Jun 24. PMID: 37356470; PMCID: PMC10408729.
SEQUENCE No. (e.g., 1, 2, 3, etc.); […] (e.g., Cells, Incubation, Reagent, etc.); VALUE and DESCRIPTION.
1; Cells; 5 uL; white, solid bottom 1536-well Greiner assay plate.
2; Compounds; 23 nL; Kalypsis pin tool (Wako USA) equipped with a 1536-well pin head to transfer to the assay plates.
3; Incubation; 48 hours; 37C incubation.
4; Reagent;5uL; CellTiter Glo (Promega).
5; Detector; 425V; Luminescence; Viewlux PerkinElmer.
NOTES (numbers refer to Sequence numbers above)
1. The cell-based screening methods employed in this study were like those previously published. Briefly, the corresponding myeloma cell lines were screened in 1,536-well plates with 500 cells, 5-uL per well for inhibition of cell viability (assessed by measuring ATP levels with CellTiterGlo).
2. NCATS MIPE 4.0 library of approved and investigational drugs were added using the Kalypsis pin tool. Wells treated with DMSO only for 100% viability and media only for 0% viability were used as controls.
3. The assay plates were covered and incubated for 48 hours in a 37C, 5% CO2 incubator with controlled humidity.
4. After 48 hours, CellTilter-GloTM luminescent substrate mix (Promega) reagent was added to the assay plate and plates we incubated for 5 min at room temperature.
5. Signal was measured as median relative luminescence units on a ViewLux (PerkinElmer) multiplate reader.
[1] Heske CM, Davis MI, Baumgart JT, Wilson K, Gormally MV, Chen L, Zhang X, Ceribelli M, Duveau DY, Guha R, Ferrer M, Arnaldez FI, Ji J, Tran HL, Zhang Y, Mendoza A, Helman LJ, Thomas CJ. Matrix Screen Identifies Synergistic Combination of PARP Inhibitors and Nicotinamide Phosphoribosyltransferase (NAMPT) Inhibitors in Ewing Sarcoma. Clin Cancer Res. 2017 Dec 1;23(23):7301-7311. doi: 10.1158/1078-0432.CCR-17-1121. Epub 2017 Sep 12. PMID: 28899971; PMCID: PMC6636827.
Potency means the concentration at half of the fitted maximal effect.

| Structure (SMILES) | Potency |
| --- | --- |
| C[C@](O)(CS(=O)(=O)c1ccc(F)cc1)C(=O)Nc1ccc(C#N)c(C(F)(F)F)c1 | 26.4 µM (active) |
| C[C@]12CCC(=O)C=C1CC[C@@H]1[C@H]3CC[C@](C)(O)[C@@]3(C)CC[C@@H]12 | inactive |
| CN1C(=O)CCS(=O)(=O)C1c1ccc(Cl)cc1 (stereo not given) | inactive |
| CC(NC(C)(C)C)C(=O)c1cccc(Cl)c1 (stereo not given) | inactive |
| C[C@]12CC[C@H]3[C@@H](CC[C@@]45O[C@H]4C(O)=C(C#N)C[C@]35C)[C@H]1CC[C@H]2O | inactive |
| CCC1(c2ccc(N)cc2)CCC(=O)NC1=O (stereo not given) | inactive |
| CC(C)C[C@H](CN)CC(=O)O | inactive |
| COc1cc(OC)c(OC)cc1C=O | inactive |
| CN1C(=O)COc2c(C(=O)NC3CN4CCC3CC4)cc(Cl)cc21 (stereo not given) | inactive |
| CC(C)c1cccc(C(C)C)c1O | inactive |
